Source: PubChem (National Center for Advancing Translational Sciences (NCATS))
TDP1 inh: TDP1 (human) enzyme inhibition; recombinant TDP1, AlphaScreen DNA substrate cleavage; 350,000 compounds, 0.28% hits; Q9NUW8; Potency, µM (highest dose often 130 µM), for the others: at the top dose activity change, negative = inhibition, most hits filed as inhibitors; AID 485290; also: % is scaled to controls: 0 for no effect and ±100 for the full control effect; nearly all actives have a fitted effect of over 40% in size
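Tdp1 1 nM final; 15 min RT w/ cpd; substrate 15 nM, 5 min; beads 10 ug/ml, 10 min; AlphaScreen read. Neg ctrl: no enzyme.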
TDP1 cell CPT: growth inhibition of DT40 Tdp1-/-;hTDP1 cells with camptothecin (screen for TDP1 inhibitors); Potency, µM (doses to about 46.2 µM), for the others: at the highest dose activity change, negative = growth inhibition, hits mostly inhibitors; 420,000 compounds, 12% hits; chicken DT40 Tdp1-/-;hTDP1 cells + 20 nM CPT, ATP luminescence, 48 h; also: % is scaled to controls: 0 for no effect and ±100 for the full control effect; nearly all actives have a fitted effect of over 55% in size
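Chicken DT40 Tdp1-/- cells stably complemented with human TDP1 were seeded at 400 cells/well in medium containing 20 nM camptothecin, exposed to pin-transferred compounds, and grown at 37 °C for at least 48 hr. Viability was read as ATP luminescence.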
ClpP mod: qHTS Assay for Activators of ClpP; purified B. subtilis ClpP, FRET peptide cleavage, 20 min; Potency, µM (doses to about 57.5 µM), without a hit: at the highest dose activity change, negative = active; 340,000 compounds, 1.9% hits; active = well fitted falling curve with a large enough effect; inconclusive = small, poorly fitted or top-dose-only effect; inactive = no such curve, though single readings can be large or run the other way; also: the source files actives as falling curves though it sought activators and does not explain the sign; nearly all actives have a fitted effect of over 65% in size
Target sequence (P80244 whole entry, looked up): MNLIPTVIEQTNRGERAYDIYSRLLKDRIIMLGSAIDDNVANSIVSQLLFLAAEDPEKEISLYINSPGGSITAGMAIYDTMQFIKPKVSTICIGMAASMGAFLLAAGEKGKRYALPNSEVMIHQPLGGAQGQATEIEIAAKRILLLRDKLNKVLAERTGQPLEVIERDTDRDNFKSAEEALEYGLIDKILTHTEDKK
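ClpP 10 microg/mL final, pH 8 Tris/KCl buffer with BSA, glycerol, Tween-20; compound pinned in; FRET-FV substrate; RT 20 min; Ex320/Em430; ΔFRET vs ADEP 5.8 microM, DMSO, no enzyme.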
TDP1 cell noCPT: qHTS for Inhibitors of human tyrosyl-DNA phosphodiesterase 1 (TDP1): qHTS in cells in absence of CPT; DT40 Tdp1-/- hTDP1 cells, no CPT, ATP luminescence, 48 h; Potency, µM (doses to about 46.2 µM), for inactives: top-dose activity change, negative = growth inhibition, most hits filed as inhibitors; 420,000 compounds, 15% hits; also: % is scaled to controls: 0 for no effect and ±100 for the full control effect; nearly all actives have a fitted effect of over 55% in size
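Chicken DT40 Tdp1-/- cells stably complemented with human TDP1 were seeded at 400 cells/well with DMSO in place of 20 nM camptothecin. After compound pinning, cells grew at least 48 hr at 37 °C; viability read by CellTiter-Glo luminescence.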
An asterisk follows results filed as active; ? = inconclusive; · = no result shown; [ ] = dose if it differs, or a comment. Shown are actives, neighbours in structure and some others; about 17% of the full set was active somewhere. Unless noted, calls follow the shape of the dose curve; as a rule, active = well fitted curve in the direction sought with a large enough effect; inconclusive = small, poorly fitted or top-dose-only effect, or another doubt; inactive = no such curve, though single readings can be large; an effect the other way counts as inactive or inconclusive. Potency is read from the fitted curve at half-maximal effect.

SMILES	TDP1 inh	TDP1 cell CPT	ClpP mod	TDP1 cell noCPT
Cc1cc(-c2cc(C(=O)NCc3ccccc3)on2)nc(NCC2CC2)n1	1.2%	-19.7%	-12.3%	-16.9%
COc1ccc(N/N=C(C)/C(=N/O)C(=O)Nc2ccccc2)cc1	7.7%	?	·	14.6µM*
CCOc1cc(/C=C2/C(=O)ON=C2C)cc(Br)c1O	·	?	2.6%	?
CCOC(=O)c1ccc2ncc(C(=O)OCC)c(Nc3ccc(N4CCOCC4)cc3)c2c1	11.0%	10.3µM*	1.3%	6.51µM*
Cc1ccc(NC(=O)Cn2c(=O)oc3cc(S(=O)(=O)NCc4ccccc4)ccc32)cc1	-1.0%	?	3.8%	?
O=c1[nH]c(=S)[nH]c2c1C(c1ccc(Cl)cc1)OC(CCc1ccccc1)C2 (stereo not given)	·	?	1.5%	?
COc1ccccc1C1CCN(c2ccc(CO)cc2[N+](=O)[O-])CC1	6.3%	?	·	16.4µM*
COc1ccc(Cn2c(CNS(=O)(=O)c3ccc(Cl)s3)nc3cccnc32)cc1	12.1%	?	-1.2%	16.4µM*
CCNc1ccc(-c2nc(-c3ccncc3)no2)cc1[N+](=O)[O-]	5.7%	?	-1.0%	-13.7%
COc1ccccc1CN1CCCC2(CCN(C(=O)c3cccn3C)CC2)C1	·	3.3%	·	-13.9%
CC(C)CN1CCN(Cc2cccn2-c2ccccn2)CC1CCO (stereo not given)	4.8%	1.6%	-4.2%	-7.2%
CCn1c(=O)c(CCC(=O)N2CCOCC2)c(C)c2c(C)nn(-c3ccccc3)c21	2.9%	?	4.0%	20.6µM*
COc1ccccc1NC(=O)COc1ccc(C(=O)NCc2ccccc2)cc1OC	-0.1%	?	0.0%	?
Cc1ccccc1CN1C[C@@H]2C[C@@H](c3cn[nH]c3-c3ccc(F)cc3)N3CCC[C@@]23C1=O	4.8%	18.4µM*	·	20.6µM*
Cn1cccc1C(=O)Nc1nc(-c2ccccn2)cs1	-2.9%	2.59µM*	-3.8%	4.11µM*
Cc1cc(C)cc(NC(=O)C2CCCN(c3nnc(C)c4c(C)n(-c5ccccc5)nc34)C2)c1 (stereo not given)	0.0%	23.1µM*	3.8%	14.6µM*
CC1=NN(C(=O)Cn2ccc([N+](=O)[O-])n2)C(O)(C(F)(F)F)C1 (stereo not given)	1.3%	5.8µM*	0.9%	5.8µM*
COc1ccc(OCCOc2ccc(/C=C3\C(=N)N4N=C(C)SC4=NC3=O)cc2)cc1	35.5µM*	3.8%	0.3%	-13.8%
CCOc1ccc(C(=O)N2CCc3cc(OC)c(OC)cc3C2COc2ccc3c(C)cc(=O)oc3c2)cc1OCC (stereo not given)	2.9%	?	-3.5%	?
CC(C)Oc1ccc(CNC(=O)CCCn2c(=O)c3cccn3c3ccccc32)cc1	3.9%	16.4µM*	?	23.1µM*
